# CatS inh: inhibitors of human cathepsin S | inhibition, %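 (tested at 5 µM per compound within 10-compound mixtures)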 | 62,000 tested, 0.06% active | recombinant cathepsin S, AMC dipeptide fluorescence, pooled mixtures | AID 501; in the data active means inhibition above about 32%, passing the limit was not always enough;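 further: 0% = enzyme without compound and 100% = blank without enzyme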
# Target sequence (P25774 115-331 limits assumed): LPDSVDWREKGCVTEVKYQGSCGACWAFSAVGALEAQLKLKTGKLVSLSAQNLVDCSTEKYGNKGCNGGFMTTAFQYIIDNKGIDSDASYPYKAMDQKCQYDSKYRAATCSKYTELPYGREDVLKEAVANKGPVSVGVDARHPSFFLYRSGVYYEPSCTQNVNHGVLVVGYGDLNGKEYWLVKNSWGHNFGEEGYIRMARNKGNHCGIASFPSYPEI
# CatB inh: inhibitors of human cathepsin B | purified cathepsin B, fluorogenic substrate, fluorescence | AID 453 | 63,000 tested, 0.1% active | P07858 | inhibition, %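 (tested at 10 µM)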; in the data active means inhibition above about 21%;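 further: 0% = enzyme with no compound and 100% = no enzyme blank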
# WNV NS2B-NS3 inh: blocks West Nile virus NS2B-NS3 protease activity; P06935; WNV NS2B-NS3 protease, fluorogenic substrate Ex360/Em465; active compounds read low; z-score (no concentration beside the values); 65,000 tested, 0.18% active; AID 577; in the data active means z-score below about -3
# CatB mix inh: inhibitors of human cathepsin B in compound mixtures. Purified cathepsin B, AMC dipeptide fluorescence. inhibition, %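 (ten-compound pools at 5 µM per compound and 50 µM total)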. 62,000 tested, 0.06% active; in the data active means inhibition above about 22%, passing the limit was not always enough;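 further: 0% = enzyme without compound and 100% = no enzyme blank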
# CatL block: blocks human cathepsin L protease activity; purified cathepsin L, fluorogenic substrate, fluorescence; AID 460; 58,000 tested, 0.17% active; inhibition, %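 (tested at 10 µM)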; P07711; in the data active means inhibition above about 45%;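 further: 0% = enzyme with no compound and 100% = no enzyme blank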
# * = called active by the depositor; nt = not tested or not shown. In the library only some 0.42% were active in any assay of this set; here they are far more common.
SMILES,CatS inh,CatB inh,WNV NS2B-NS3 inh,CatB mix inh,CatL block
Cn1c(C(=O)NCCN2CCOCC2)cc2c(=O)n(C)c3ccccc3c21,81*,-3,-0.57,2,nt
COC(=O)CSC1=C(C#N)C(c2ccc(C)cc2)C2=C(CCCC2=O)N1 (stereo unspecified),21,9,-5*,2,nt
O=C(Nc1ccccc1-c1ccccc1)c1cnccn1,13,7,-0.42,5,0
Cc1ccc(/C=N/c2sc3c(c2C#N)CCCCC3)o1,3,0,-0.62,1,-1
CCC(C(=O)O)n1nnc(-c2ccc(-c3ccc(OC)cc3)cc2)n1 (stereo unspecified),4,-3,0.39,0,66*
O=C(NCCCN1CCCCCC1)c1ccc(CS(=O)(=O)Cc2ccccc2F)o1,2,6,-1.6,6,60*
CSc1nc(C2CC2)cc(-c2cccs2)c1C#N,2,48*,-0.38,3,2
NC(=O)NC1CCCc2c1[nH]c1ccc(Cl)cc21 (stereo unspecified),4,1,-3*,1,-2
Cc1csc2nc(CNC(=O)C3CC=CCC3C(=O)O)cn12 (stereo unspecified),11,1,-4.3*,0,3
CCCN(CCC)CCNC(=O)C(NS(=O)(=O)c1ccc2c(c1)CCC(=O)N2)c1ccccc1 (stereo unspecified),82*,1,-0.33,7,25
O=C(CN(Cc1ccccc1)C(=O)CCC(=O)Nc1nccs1)NCc1ccco1,-2,7,-1.3,6,3
Cc1ccc2nc(C(O)C(O)c3nc4ccc(C)cc4[nH]3)[nH]c2c1 (stereo unspecified),-11,0,0.31,3,62*
N#Cc1nc(N2CCCC2)nc(N2CCCC2)n1,20,1,0.37,6,15
O=C(c1ccco1)N(CCCN1CCOCC1)c1nc(-c2ccc(F)cc2)cs1,5,-1,-0.93,7,-9
O=C(NCCCN1CCc2ccccc2C1)C1CCN(c2nnc(-n3cccc3)s2)CC1,2,-4,-0.86,-10,78*
O=C(CSc1nc2ccccc2[nH]1)NCCN1CCCCC1,-1,1,-1.8,1,52*
COc1ccc(-c2ccc(-c3nnn(CC(C)=O)n3)cc2)cc1,8,1,0.32,-7,7
COc1ccccc1N=Cc1nc(-c2ccccc2)oc1OC(C)=O,15,41*,-0.07,33*,16
O=C(CCCc1cccs1)Nc1nc2c(s1)CCCC2,7,-2,-0.21,7,48*
CCCCc1c(C)nn(-c2nnc3c4ccccc4n(C)c3n2)c1C,nt,0,0.45,nt,94*
Nc1nonc1-n1nnc(C(=O)c2ccccc2)c1-c1ccccc1,20,1,1.4,0,9
Cc1nnc(SCc2nnc(-c3ccc(Cl)cc3)o2)n1-c1ccccc1,4,4,-0.07,3,26
O=C(CSc1nc2ccccc2[nH]1)NCc1ccco1,10,1,-0.46,-6,21
CCN1CCN(S(=O)(=O)c2ccc(OC)c(Br)c2)CC1,7,2,-1.6,-2,19
O=C1CCC(C(=O)NC2(C(=O)NC3CCCCC3)CCCCC2)N1 (stereo unspecified),11,3,1.5,-2,7
CC(C)Cc1nc(N2CCOCC2)c(C#N)c2c1COC(C)(C)C2,nt,5,-0.38,nt,-39

# Screening results (PubChem BioAssay)
